Common to all, as to assay: NCI-60 one-dose screen, 48 h (100 = growth as untreated, 0 = no growth, -100 = all killed)
For assay [1], the system named is HCT-15 colon. To be noted: 10 µM unless noted.
Assay [2] has as its system HT29 colon. The settings on record: 10 µM unless noted.
Assay [3] has as its system SNB-75 CNS. The settings on record: 10 µM unless noted.
The subject of assay [4] is SNB-19 CNS. The settings on record: 10 µM unless noted.
For assay [5], the system named is PC-3 prostate. To be noted: 10 µM unless noted.
Assay [6] has as its system SK-MEL-5 melanoma. The settings on record: 10 µM unless noted.
For assay [7], the system named is UACC-62 melanoma. The settings on record: 10 µM unless noted.
Assay [8] has as its system LOX IMVI melanoma. To be noted: 10 µM.
Assay [9] relates to SK-MEL-28 melanoma. The settings on record: 10 µM unless noted.
In assay [10] the test system is SK-MEL-2 melanoma. The settings on record: 10 µM unless noted.
For assay [11], the system named is SN12C renal. To be noted: 10 µM unless noted.
Assay [12] deals with UO-31 renal. To be noted: 10 µM unless noted.
Assay [13] deals with TK-10 renal. To be noted: 10 µM unless noted.
Assay [14] concerns ACHN renal. The settings on record: 10 µM unless noted.
Assay [15] deals with CAKI-1 renal. The settings on record: 10 µM unless noted.
Assay [16] relates to CCRF-CEM leukemia. To be noted: 10 µM unless noted.
For assay [17], the system named is MOLT-4 leukemia. The settings on record: 10 µM unless noted.
For assay [18], the system named is U251 CNS. The settings on record: 10 µM unless noted.
For assay [19], the system named is EKVX NSCLC. The settings on record: 10 µM unless noted.
Assay [20] has as its system A498 renal. To be noted: 10 µM unless noted.

Structures are written as SMILES. About 83,000 compounds went through this panel and 20% of them were active in at least one assay; those are over-represented in the sample as a whole.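 Single-dose data. Exposure time 48 hours. Values below 10 considered active.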 Values without a mark were called inactive. Active and inactive are the calls of the source.

Take `CCCCCCCCCCCCN1C(C)=CS/C1=C\C=C\c1scc(C)[n+]1CCCCCCCCCCCC`: the growth was 56.6% in [1]; 11% in [2]; 34.3% in assay [3]; 40.2% in assay [4]; 3.86% (active) in assay [5]; -83.9% (active) in assay [6]. Further, the growth in [7] was 5.41% (active); in assay [8], 25.9%; in [9], 47.2%; in [10] it was 1.51% (active); in [11], 18.2%; in assay [12] it was 62.6%. Also, the growth is 11.9% in assay [13]; 38.6% in [14]; 27.5% in [15]; 20% in assay [16]; 11.1% in [17].
Take `COc1ccc(C(OCC2OC(n3ccc(NC(=O)c4ccccc4)nc3=O)C(O)C2O)(c2ccccc2)c2ccccc2)cc1` (stereo unspecified): the growth in [1] was 20.6%; in assay [2] it was 8.51% (active); in [3], 34.1%; in assay [18] it was 33.1%; in assay [5], 22.9%; in assay [6], 24.2%. For the same compound, the growth is 43.9% in assay [7]; 46.6% in assay [8]; 55.9% in assay [9]; 90.1% in assay [10]; 38.4% in [19]; -38.2% (active) in assay [11]. Also, the growth in [12] was 22.7%; in assay [13], 81.5%; in assay [14], 47.3%; in assay [15], 55%; in assay [20], 52.8%; in [16], 47.1%. Also, the growth in [17] is 3.18% (active).
As for `NC(=S)Nc1ccc2c(c1)Cc1ccccc1-2`, the growth is 95.7% in assay [1]; 87.8% in assay [2]; 73.8% in assay [3]; 83.7% in [18]; 71% in assay [5]; 88.9% in [6]. Also, the growth in [7] is 77.3%; in assay [8] it was 91.4%; in assay [9], 103%; in assay [10], 89.6%; in assay [11], 89.4%; in assay [12] it was 55.2%. The growth was 121% in assay [13]; 91.7% in [14]; 92.1% in [15]; 110% in assay [20]; 70.5% in assay [16]; 88.7% in [17].
Take `CCCCCCCCC(=O)OCCCC(CCC(CCC1CCCO1)OC(=O)CCCCCCCC)OC(=O)CCCCCCCC` (stereo unspecified): the growth was 103% in assay [1]; 93% in assay [2]; 93.8% in assay [3]; 106% in [18]; 85.1% in assay [5]; 102% in assay [6]. Besides, the growth in assay [7] is 88.2%; in [8] it was 98.6%; in assay [9] it was 102%; in assay [10] it was 103%; in assay [11], 92.9%; in assay [13] it was 87.9%. The growth was 107% in [14]; 93.3% in assay [15]; 110% in assay [20]; 87.6% in assay [16]; 117% in [17].
For `CCOC(=O)C1=C(C(=O)c2ccccc2)C(c2cccc([N+](=O)[O-])c2)C(C(=O)c2ccccc2)=C(C(=O)OCC)N1`, the growth in assay [1] is 66.4%; in [2], 94.3%; in [3] it was 88.4%; in assay [18] it was 79.9%; in [5], 86%; in [6] it was 95.9%. Also, the growth in assay [7] is 70.2%; in assay [8], -57.6% (active); in [9], 95.6%; in assay [10], 105%; in assay [19] it was 87.9%; in [11], 93.7%. Besides, the growth in [13] is 112%; in assay [14] it was 88.4%; in assay [15], 79.6%; in [20], 104%; in assay [16] it was 65%; in assay [17], 52.2%.
In the case of `O=C1C=C(Cl)C(=O)c2ccccc21`, the growth in assay [1] was 98.9%; in [2], 119%; in [3], 71.4%; in assay [4] it was 97.4%; in assay [5], 81.7%; in assay [7] it was 98.2%. Moreover, the growth in assay [9] is 116%; in [11] it was 101%; in [12], 60.8%; in assay [13], 152%; in assay [14], 38%; in assay [15] it was 90.6%. Besides, the growth is 118% in assay [20], 53.3% in assay [16] and 37.4% in assay [17].
Consider `CCCCCCN(CCCCCC)CCCNc1nccc2ccccc12`, for which the growth in [1] is 17%; in assay [2], -11.6% (active); in [3] it was 33.5%; in [18], 9.66% (active); in assay [5] it was 20.4%; in assay [6], -91.3% (active). The growth in assay [7] is 21.8%; in assay [8], -39.3% (active); in [9], 13.1%; in assay [10], 21.4%; in assay [11], 18.7%; in [12], 15.2%. For the same compound, the growth is 39.8% in assay [13]; 19.2% in assay [14]; 21.4% in [15]; 12.4% in [16]; 11.8% in assay [17].
Turning to `Cc1cc(C)c(C#N)c(Sc2nc(C)c([N+](=O)[O-])c(C)c2C#N)n1`, the growth in [1] is 58.8%; in assay [2] it was 35.8%; in [3] it was 66%; in assay [4], 98.4%; in assay [5], 77.1%; in assay [6], 86.5%. Besides, the growth was 66.8% in assay [7]; 78.7% in [9]; 69.4% in assay [10]; 47.4% in [11]; 39.3% in [12]; 75.2% in assay [13]. In addition, the growth was 39.3% in assay [14], 0.956% (active) in [15], 110% in [20] and 39.7% in assay [17].
On to `NC(=S)N/N=C\c1nccc2c(N)cccc12`, for which the growth in [1] was 29.6%; in assay [2], 37.9%; in [3], 13.6%; in assay [18], 17.8%; in assay [5], 46.6%; in assay [6], 10.8%. In addition, the growth in assay [7] was -29% (active); in assay [8], 5.29% (active); in assay [9], 44.6%; in assay [10], 39.3%; in assay [19] it was 34.5%; in assay [11], 8.66% (active). Further, the growth in assay [12] was -8.44% (active); in [13] it was 48%; in [14], -7.84% (active); in assay [15], -23.9% (active); in assay [20], 12.2%; in assay [16] it was 8.4% (active). Further, the growth in [17] was 3.28% (active).

The record behind these values is PubChem BioAssay (NCI).
